From PubChem BioAssay (Tox21) come the findings set out here.

The structures appear in SMILES notation. Values without a mark were called inactive. Results filed as inconclusive are left out. Active and inactive are the calls of the source. Unless noted, calls follow the shape of the dose curve; as a rule, active = well fitted curve in the direction sought with a large enough effect in the repeat runs; inconclusive = weak or mixed curves; inactive = no such curve, though single readings can be large; an effect the other way counts as inactive or inconclusive.

Assay [1] in a line: qHTS RealTime-Glo MT Cell Viability Assay in HepG2 cells - 16 hour (AID 1224885). Also: nearly all actives have a fitted effect of over 50% in size. The method, boiled down: (§1)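 Cell number in HepG2 cultures estimated from NanoLuc luminescence generated by metabolic reduction of a prosubstrate by living cells. The homogeneous, nonlytic format allowed repeated reads at 0, 8, 16, 24, 32 and 40 h of compound exposure.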
The nature of assay [2]: qHTS RealTime-Glo MT Cell Viability Assay in HEK293 cells - 8 hour (AID 1224887). Also: nearly all actives have a fitted effect of over 50% in size. Also: potency is read from the fitted curve at half-maximal effect. The method in brief: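 Measured as luminescence from the same continuously cultured HEK293 wells at successive time points (0, 8, 16, 24, 32, 40 h) after compound addition. Reagent present from seeding; dosing at 5 h; incubation 37 C.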
For orientation: Quantitative high-throughput screening tests each substance at several concentrations.

A short description of assay [3]: A CellTox Green Cytotoxicity Assay to monitor cytotoxicity in HEK293 cells - 16 hour (AID 1224888). Also: nearly all actives have a fitted effect of over 35% in size. Also: potency is read from the fitted curve at half-maximal effect. The method in brief:
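Homogeneous no-lysis format: HEK293 cell suspension mixed with CellTox Green reagent, seeded, incubated 5 h at 37 C/5% CO2, then dosed by pintool with compound in DMSO.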

Assay [4] in a line: qHTS RealTime-Glo MT Cell Viability Assay in HepG2 cells - 0 hour (AID 1224889). Also: nearly all actives have a fitted effect of over 50% in size. The method in brief:
as §1

The nature of assay [5]: A CellTox Green Cytotoxicity Assay to monitor cytotoxicity in HepG2 cells - 8 hour (AID 1224890). Also: nearly all actives have a fitted effect of over 45% in size. Also: potency is read from the fitted curve at half-maximal effect. The method in brief: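 Fluorescent DNA-binding dye, 600 HepG2 cells/well, 5 h preincubation then compound in DMSO; same plates read at 0–40 h, 37 C.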
Assay [6] in a line: qHTS assay to identify small molecule antagonists of the androgen receptor (AR) signaling pathway using the MDA cell line in the presence of 0.5 nM R1881 - cell viability counter screen (AID 1259242). Also: nearly all actives have a fitted effect of over 45% in size. Also: potency is read from the fitted curve at half-maximal effect. The method in brief: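 Human breast carcinoma MDA-kb2 cells, cultured without CO2, receive compounds alongside 0.5 nM (final) R1881 agonist. After 16 hr at 37C, viability is taken as live-cell protease signal.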

Assay [7] addresses Estrogen receptor (Homo sapiens) (UniProt P03372). The assay is described as follows: qHTS assay to identify small molecule antagonists of the estrogen receptor alpha (ER-alpha) signaling pathway using the BG1 cell line in the presence of 0.1 nM 17-beta-estradiol (AID 1259244). Also: nearly all actives have a fitted effect of over 50% in size. The method in brief:
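Seeding of stripped-serum-adapted VM7Luc4E2 cells, 24 h attachment, compound transfer, then 0.1 nM final 17beta-estradiol; after 22 h incubation, ONE-Glo reagent and luminescence reading.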

A short description of assay [8]: qHTS assay to identify small molecule HDAC inhibitors (AID 1259364). Also: potency is read from the fitted curve at half-maximal effect.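 Also: wild-type HCT-116 cells with endogenous class I/II HDAC activity; nearly all actives have a fitted effect of over 45% in size.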 The method, boiled down:
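After a 2 hr compound incubation (37C, 5% CO2), HCT-116 cells seeded at 1,500/well the day before received HDAC-Glo reagent; signal read as luminescence after 30 min at room temperature.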

Assay [9] is described as follows: qHTS assay to identify small molecule HDAC inhibitors - cell viability counter screen (AID 1259365). Also: nearly all actives have a fitted effect of over 50% in size. Also: potency is read from the fitted curve at half-maximal effect. The method in brief:
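Luminescence from CellTiter-Glo, developed 30min at room temperature, reports viability of wild-type HCT-116 cells treated 2hr with compounds at 37 C and 5% CO2 after overnight plating.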

Assay [10] in a line: qHTS assay to identify small molecule agonists of the sonic hedgehog signaling (Shh) pathway (AID 1259368; calls by dose curve;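 also: NIH/3T3-derived 3T3Gli1-Luc cells carrying a stable Gli1-driven firefly luciferase reporter; series mostly up to about 92 µM; nearly all actives have a fitted effect of over 15% in size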). The method in brief:
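Stable NIH/3T3 Gli1-Luc reporter clone; 24 hr cpd exposure after a 4 hr settling period; luminescence endpoint.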

Assay [11] in a line: qHTS assay to identify small molecule phospholipidosis (PLD) inducers (AID 1259344; active = well fitted curve in the direction sought with a large enough effect; an effect the other way counts as inactive or inconclusive). The method, boiled down:
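Accumulated phospholipid, stained red by LipidTOX during 24 h compound treatment of HepG2 cells at 37 C, is quantified from images as pit number and intensity, normalised per cell using Hoechst-stained nuclei.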

Assay [12] in a line: qHTS assay to identify small molecule antagonists of the estrogen receptor alpha (ER-alpha) signaling pathway using the BG1 cell line in the presence of 0.1 nM 17-beta-estradiol - cell viability counter screen (AID 1259241). Also: nearly all actives have a fitted effect of over 40% in size. Also: potency is read from the fitted curve at half-maximal effect. The method, boiled down: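 VM7Luc4E2, 4,000 cells/well, phenol red-free medium + 10% charcoal-stripped FBS; 24 hr plating; cpd + 0.1 nM E2 final, 22 hr 37C/5% CO2; CellTiter-Fluor 30 min, fluorescence.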

Assay [13] concerns the target Estrogen receptor beta (Homo sapiens) (UniProt Q92731). Description: qHTS assay to identify small molecule antagonists of the estrogen receptor beta (ER-beta) signaling pathway (AID 1259378; active = well fitted inhibition curve with a large enough effect in the signal ratio in the repeat runs, not every such curve was filed as active; the % refers to the signal ratio; also: potency is read from the fitted curve at half-maximal effect). The method, boiled down:
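Antagonist mode: compounds added to beta-lactamase reporter HEK293T ER-beta-UAS cells stimulated with E2 (1nM final), 16 hr at 37C. LiveBLAzer B/G FRET substrate, 2 hours room temperature, fluorescence read-out.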

Assay [14] in a line: qHTS assay to identify small molecule agonists of the sonic hedgehog signaling (Shh) pathway - cell viability counter screen (AID 1259366). Also: nearly all actives have a fitted effect of over 50% in size. Also: potency is read from the fitted curve at half-maximal effect. The method in brief:
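Cytotoxicity counter screen run in the same wells as the Shh reporter assay. NIH/3T3 cells carrying a Gli1 response element–driven luciferase were treated with DMSO-dissolved compounds for 24hr, and live-cell protease activity was measured with CellTiter-Fluor.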

Assay [15] can be described thus: qHTS assay to identify small molecule antagonists of the sonic hedgehog signaling (Shh) pathway - cell viability counter screen (AID 1259367). Also: nearly all actives have a fitted effect of over 55% in size. Also: potency is read from the fitted curve at half-maximal effect. The method in brief: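 CellTiter-Fluor signal in conditioned medium-stimulated 3T3 Gli1-Luc cells, 23 hr compound exposure, 37C.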
Assay [16] in a line: qHTS RealTime-Glo MT Cell Viability Assay in HEK293 cells - 24 hour (AID 1224886). The method, boiled down: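 Homogeneous bioluminescent viability format in HEK293 cells (600 cells/well). Following 5 h at 37 C/5% CO2, 23 nL compound was pintooled; the signal was measured repeatedly during 40 h incubation.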
For assay [17], the target named is Androgen receptor (Homo sapiens) (UniProt P10275). Description: qHTS assay to identify small molecule antagonists of the androgen receptor (AR) signaling pathway using the MDA cell line in the presence of 0.5 nM R1881 (AID 1259243). The method in brief:
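Cells: MDA-kb2 (MMTV-luc). Stimulus: 0.5 nM R1881. Time: 16 hr, 37C, no CO2. Detection: ONE-Glo luminescence after 30 min at RT.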

The nature of assay [18]: qHTS assay to identify small molecule antagonists of the sonic hedgehog signaling (Shh) pathway (AID 1259369; calls by dose curve; also: potency is read from the fitted curve at half-maximal effect; nearly all actives have a fitted effect of over 45% in size). The method, boiled down:
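Gli1 transcriptional reporter (firefly Luc) in NIH/3T3 background, conditioned-medium activated. 24hr exposure, luminescence endpoint.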

The target in assay [19] is Estrogen receptor beta (Homo sapiens) (UniProt Q92731). Description: qHTS assay to identify small molecule agonists of the estrogen receptor beta (ER-beta) signaling pathway (AID 1259377; active = well fitted activation curve with a large enough effect in the signal ratio in the repeat runs, not every such curve was filed as active; the % refers to the signal ratio). The method, boiled down: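 HEK293T ER-beta-UAS-bla; 2% charcoal-stripped FBS; cells pre-incubated 6 hr, compound 16 hr, 37C/5% CO2; LiveBLAzer B/G FRET substrate 2 h RT; fluorescence intensity read.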
Sequence of Estrogen receptor beta (Homo sapiens) (Q92731 whole entry, looked up): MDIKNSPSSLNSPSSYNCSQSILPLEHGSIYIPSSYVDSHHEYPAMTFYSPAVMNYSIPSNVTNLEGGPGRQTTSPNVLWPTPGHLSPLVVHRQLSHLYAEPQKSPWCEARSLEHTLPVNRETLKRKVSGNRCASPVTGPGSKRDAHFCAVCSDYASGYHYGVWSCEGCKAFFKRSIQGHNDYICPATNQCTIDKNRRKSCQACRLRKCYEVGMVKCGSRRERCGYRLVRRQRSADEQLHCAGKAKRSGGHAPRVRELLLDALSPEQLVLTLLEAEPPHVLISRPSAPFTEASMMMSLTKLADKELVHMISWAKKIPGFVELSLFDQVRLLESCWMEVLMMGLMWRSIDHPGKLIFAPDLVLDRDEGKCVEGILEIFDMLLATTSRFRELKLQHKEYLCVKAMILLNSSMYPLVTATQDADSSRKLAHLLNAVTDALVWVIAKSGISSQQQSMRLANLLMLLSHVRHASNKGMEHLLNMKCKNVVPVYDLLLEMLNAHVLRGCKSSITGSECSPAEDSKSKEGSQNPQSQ

Sequence of Estrogen receptor (Homo sapiens) (P03372 whole entry, looked up): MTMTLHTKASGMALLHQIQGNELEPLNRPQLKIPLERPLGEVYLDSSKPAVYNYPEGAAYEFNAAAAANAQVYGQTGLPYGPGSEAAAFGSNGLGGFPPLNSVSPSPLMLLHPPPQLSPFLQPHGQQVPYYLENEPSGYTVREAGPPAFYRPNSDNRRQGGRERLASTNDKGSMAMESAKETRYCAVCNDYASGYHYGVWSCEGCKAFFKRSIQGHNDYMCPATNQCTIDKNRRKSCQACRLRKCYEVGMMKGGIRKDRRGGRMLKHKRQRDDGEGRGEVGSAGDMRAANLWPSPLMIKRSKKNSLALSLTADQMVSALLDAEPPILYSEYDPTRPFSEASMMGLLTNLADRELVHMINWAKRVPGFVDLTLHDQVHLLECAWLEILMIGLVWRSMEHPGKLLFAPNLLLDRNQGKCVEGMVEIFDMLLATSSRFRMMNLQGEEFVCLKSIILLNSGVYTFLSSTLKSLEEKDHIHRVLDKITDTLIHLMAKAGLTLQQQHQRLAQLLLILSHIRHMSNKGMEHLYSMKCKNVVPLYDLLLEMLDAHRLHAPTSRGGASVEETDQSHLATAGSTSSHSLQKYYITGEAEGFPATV
Sequence of Androgen receptor (Homo sapiens) (P10275 whole entry, looked up): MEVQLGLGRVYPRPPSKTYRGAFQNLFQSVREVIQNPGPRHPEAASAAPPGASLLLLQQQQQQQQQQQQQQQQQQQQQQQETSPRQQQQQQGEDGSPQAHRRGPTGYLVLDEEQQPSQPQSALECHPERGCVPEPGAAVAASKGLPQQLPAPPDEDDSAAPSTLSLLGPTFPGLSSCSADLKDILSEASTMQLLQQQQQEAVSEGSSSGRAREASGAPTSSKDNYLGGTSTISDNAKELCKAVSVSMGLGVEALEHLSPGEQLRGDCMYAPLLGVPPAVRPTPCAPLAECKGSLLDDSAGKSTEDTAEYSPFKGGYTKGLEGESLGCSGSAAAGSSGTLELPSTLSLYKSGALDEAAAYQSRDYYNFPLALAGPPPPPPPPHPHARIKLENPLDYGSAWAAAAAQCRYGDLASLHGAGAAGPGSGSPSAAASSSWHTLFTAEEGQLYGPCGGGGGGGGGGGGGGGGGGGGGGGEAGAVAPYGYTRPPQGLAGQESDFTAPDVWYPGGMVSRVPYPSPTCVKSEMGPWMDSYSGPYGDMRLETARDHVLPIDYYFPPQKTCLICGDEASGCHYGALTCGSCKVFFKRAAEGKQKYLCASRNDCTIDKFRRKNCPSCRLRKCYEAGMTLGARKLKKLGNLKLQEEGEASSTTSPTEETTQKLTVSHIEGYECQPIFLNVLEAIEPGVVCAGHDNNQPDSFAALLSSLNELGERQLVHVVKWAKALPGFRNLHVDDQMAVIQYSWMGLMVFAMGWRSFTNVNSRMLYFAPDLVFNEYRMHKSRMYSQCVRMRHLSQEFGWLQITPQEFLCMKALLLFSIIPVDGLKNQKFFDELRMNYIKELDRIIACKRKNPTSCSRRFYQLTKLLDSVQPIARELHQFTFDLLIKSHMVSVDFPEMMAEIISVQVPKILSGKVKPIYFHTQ

For `Nc1cccnc1N`, the Potency entry in assay [1], in assay [2], in assay [3], in assay [4], in assay [5] and in assay [6] was “inactive” throughout. Moreover, the Potency entry in [7], in [8], in [9] and in assay [10] was “inactive” each time.

With `C=N[C@@H](C(=O)N[C@@H]1C(=O)N2[C@@H]1SC(C)(C)[C@@H]2C(=O)O)c1ccccc1`, the Potency result in assay [11] is “inactive”.

Take `CN1C(=O)C[C@@H](C(=O)N[C@@H](Cc2cnc[nH]2)C(=O)N2CCC[C@H]2C(N)=O)NC1=O`: the Potency entry in [11] was “inactive”.

Regarding `COC(=O)[C@H]1[C@H]2C[C@H]3c4[nH]c5ccccc5c4CCN3C[C@H]2CC[C@@H]1O`, the Potency result in [11] is “inactive”.

For the compound `CCCCC/C=C\C=C\C(=O)OCC`, the Potency result in assay [4], in assay [5], in assay [12], in [6], in assay [7] and in assay [8] was “inactive” in each case. Also, the Potency entry in assay [9], in [10] and in [13] was “inactive” each time.

Regarding `CC(C)Cc1ccc([C@H](C)C(=O)O)cc1`, in assay [11], the Potency entry was “inactive”.

Regarding `CCCCCCCCCCCCCCCCCCOCC(COP(=O)([O-])OCC[N+](C)(C)C)OC` (centres undefined), the Potency entry in assay [11] was “inactive”.

In the case of `CCN(CC)c1ccc2c(c1)Oc1cc(N(CC)CC)ccc1C21OC(=O)c2ccccc21`, the Potency result in assay [1], in assay [2], in assay [4], in [7], in [8] and in assay [10] was “inactive” throughout. In addition, the Potency in assay [3] was 21.3 µM (active); in assay [5] it was 23.9 µM (active); in assay [6], 10.6 µM (active); in assay [14] it was 3.76 µM (active); in assay [15], 3.35 µM (active).

`CC[C@@H](C(=O)[C@@H](C)[C@@H](O)[C@H](C)CCc1ccc(C)c(O)c1C(=O)O)[C@H]1O[C@](CC)([C@H]2CC[C@](O)(CC)[C@H](C)O2)C[C@@H]1C`: the Potency entry in assay [11] is “inactive”.

Take `O=C(O)[C@H]1CN(C/C=C/P(=O)(O)O)CCN1`: the Potency entry in [11] is “inactive”.

Consider `COc1cc(/C=C/C(=O)CC(=O)/C=C/c2ccc(O)c(OC)c2)ccc1O`, for which the Potency in assay [16] is 31.1 µM (active); in assay [2] it was 6.96 µM (active); in [3], 49.3 µM (active); in assay [5] it was 49.3 µM (active); in assay [17] it was 15.4 µM (active); in assay [14], 30.8 µM (active). In addition, the Potency in assay [15] was 24.5 µM (active); in assay [18], 8.69 µM (active). The Potency entry in assay [12], in assay [11] and in assay [8] was “inactive” throughout.

Turning to `O=C(Nc1ccccc1)c1cc(Cl)ccc1O`, the Potency entry in assay [1], in assay [2], in assay [3], in assay [4], in [5] and in [9] was “inactive” throughout. Also, the Potency result in assay [10] is “inactive”. For the same compound, the Potency in assay [6] is 17.2 µM (active); in assay [8], 0.686 µM (active); in assay [15], 54.5 µM (active). Besides, the compound was classed as inactive in assay [19].

As to `COc1ccc(OC)c(N=Nc2c(O)ccc3ccccc23)c1`, the Potency entry in assay [3], in assay [4], in assay [5], in assay [10] and in assay [13] was “inactive” each time. The Potency was 9.69 µM (active) in [12]; 24.3 µM (active) in assay [6]; 27.3 µM (active) in assay [8]; 24.3 µM (active) in assay [9]; 13.7 µM (active) in [14]; 13.7 µM (active) in assay [15]. The compound was classed as inactive in assay [19].

Regarding `CC(C)(C)C1=CC(=O)C(C(C)(C)C)=CC1=O`, the Potency result in assay [1], in [5], in assay [12], in [6], in [8] and in assay [9] was “inactive” in each case. Further, the Potency result in assay [14] and in assay [10] was “inactive” throughout. Besides, in [19], the call was inactive.

Turning to `CCOc1ccc([N+](=O)[O-])cc1`, the Potency result in assay [1], in assay [4], in [5], in [12], in [6] and in [7] was “inactive” each time. Also, the Potency entry in assay [8], in assay [9], in assay [15] and in assay [10] was “inactive” in each case. Moreover, the result in assay [19] was inactive. Besides, in [13], the Potency was 9.83 µM (active).

For `C=C1C(CCl)(CCl)C2(Cl)C(Cl)C(Cl)C1(Cl)C2(Cl)Cl` (centres undefined), the Potency was 43.1 µM (active) in assay [2], 48 µM (active) in [17] and 27 µM (active) in assay [13]. Also, the Potency entry in assay [4], in [5], in [12], in assay [6], in assay [11] and in [8] was “inactive” each time. Moreover, the Potency result in [9], in assay [15] and in [10] was “inactive” each time.
